Experimental data reported in PubChem BioAssay (NCI).
Where “and” joins values, the source holds several entries; their conditions need not be identical. Equal values may be shown once. Compounds without any hit were thinned out: in the full panel of roughly 83,000, 20% have a hit.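 Treatment: one concentration, 48 hours, 96-well format. Scoring: percent growth, with anything below 10 considered active.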 Calls of active or inactive are those of the source.

System: MDA-MB-468 breast
Test: NCI-60 one-dose screen, 48 h (100 = growth as untreated, 0 = no growth, -100 = all killed)
Conditions: 10 µM unless noted

O=c1c2cc(Br)cc(Br)c2nc(-c2ccc(Cl)cc2)n1/N=C\c1ccccc1F was tested, and the growth was 79.1% (inactive).
With CCc1nn2c(C)cc(C)nc2c1Cc1ccc(/C=C/CN2CCN(CCOCCOCCN3CCN(C/C=C/c4ccc(Cc5c(CC)nn6c(C)cc(C)nc56)cc4)CC3)CC2)cc1 the growth was -6.16% (active).
For O=C(Nc1ccc(Cl)cc1)c1cc2ccccc2cc1O, the growth was 21.4% (inactive) and -6.92% (active).
In the case of O=C(CCCCCCNC(=O)C(O)(O)C(F)(F)F)Nc1ncc(-c2ccc(Br)cc2)s1, the growth is reported as -35.8% (active).
In the case of CCOc1ccccc1/C=N/Nc1nc2ccccc2o1, the growth is reported as 28.1% (inactive).
In the case of Cc1cc(NCc2cc(Nc3ccnc4cc(Cl)ccc34)ccc2F)nc(N2CCOCC2)n1, the growth is reported as 39.9% (inactive).
O=S(=O)(O)C(C(I)I)S(=O)(=O)O was tested, and the growth was 95.9% (inactive).
In the case of CNCCNc1nc2ccccc2c2c(=O)c3cc(OC)ccc3sc12, the growth is reported as 44.7% (inactive).
Fc1ccc(Nc2nnc(-c3ccc(Cl)cc3)o2)cc1 was tested, and the growth was 97.9% (inactive).
With NNCCc1ccc(NC(=O)CCCc2ccc(C(=O)Nc3ccccc3N)cc2)cc1 the growth was 72.9% (inactive).
In the case of N#Cc1c(-c2ccc(Cl)cc2)csc1NC(=O)Nc1cccc(C(F)(F)F)c1, the growth is reported as 7.03% (active).
With Cn1cc(-c2csc(-c3c[nH]c4ccc(Br)cc34)n2)c2cnccc21 the growth was -70.5% (active).
For Cc1cc(-c2ccc(N=Nc3c(S(=O)(=O)O)cc4cc(S(=O)(=O)O)cc(N)c4c3O)c(C)c2)ccc1N=Nc1cc(S(=O)(=O)O)c2ccccc2c1O, the growth was 105% (inactive).
